Gal4-VP16 FLuc – Gal4-VP16 reporter inhibition counter-screen. Drosophila S2 Gal4-VP16 UAS-luciferase, luminescence, 20 h. Potency, µM (doses to about 53.6 µM), inactives show at the highest dose activity, negative = inhibition, actives largely listed as inhibitors. AID 2546. 310,000 compounds, 3.5% hits;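 note: Gal4-VP16 expression switched on by copper sulfate through the metallothionein promoter; potency is the fitted concentration of half-maximal effect; % is set by controls: 0 for no effect and ±100 for the full control effect; nearly all actives have a fitted effect of over 50% in size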
TRPV1 agonist – human TRPV1 agonism; TRPV1-expressing cells, Fluo-8 calcium influx, agonist mode; 320,000 compounds, 0.19% hits; AID 540275; Q8NER1; activation, % at 8.33 µM; in the data active = activation above about 80%; inconclusive = between about 30% and that limit; note: 0% is about no effect
Target sequence (Q8NER1 whole entry, looked up): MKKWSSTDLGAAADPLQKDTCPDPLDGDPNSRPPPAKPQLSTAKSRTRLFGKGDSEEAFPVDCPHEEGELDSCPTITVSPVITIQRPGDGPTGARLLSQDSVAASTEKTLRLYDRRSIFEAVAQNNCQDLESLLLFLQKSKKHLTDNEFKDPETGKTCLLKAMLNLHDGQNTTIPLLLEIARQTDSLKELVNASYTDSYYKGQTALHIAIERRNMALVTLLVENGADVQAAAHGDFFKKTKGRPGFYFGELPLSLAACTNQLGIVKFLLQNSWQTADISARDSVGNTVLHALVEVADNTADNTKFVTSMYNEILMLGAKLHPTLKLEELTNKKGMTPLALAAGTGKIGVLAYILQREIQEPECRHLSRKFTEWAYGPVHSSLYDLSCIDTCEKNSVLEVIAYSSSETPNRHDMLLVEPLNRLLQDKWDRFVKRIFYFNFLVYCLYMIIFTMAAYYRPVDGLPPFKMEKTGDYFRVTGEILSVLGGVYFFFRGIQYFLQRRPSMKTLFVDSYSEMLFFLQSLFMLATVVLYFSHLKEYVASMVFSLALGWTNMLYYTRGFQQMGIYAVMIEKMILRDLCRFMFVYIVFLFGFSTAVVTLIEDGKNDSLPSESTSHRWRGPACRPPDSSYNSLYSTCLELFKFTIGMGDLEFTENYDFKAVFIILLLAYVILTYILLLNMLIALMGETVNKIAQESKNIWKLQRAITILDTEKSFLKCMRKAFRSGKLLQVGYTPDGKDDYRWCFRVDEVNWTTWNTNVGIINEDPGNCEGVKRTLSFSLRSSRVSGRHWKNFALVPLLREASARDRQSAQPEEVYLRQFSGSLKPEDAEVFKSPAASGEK
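Cells expressing TRPV1 were dye-loaded with Fluo-8 and read kinetically: 10 s baseline, 3 min after compound (agonist portion), then 2 min after EC20 capsaicin (allosteric enhancer portion). Calcium-bound dye fluorescence at 480/520 nm.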
RORg inh – inhibitors of mouse ROR gamma transcriptional activity; P51450; Drosophila S2 Gal4-RORgamma UAS-luciferase reporter, 20 h; Potency, µM (doses to about 53.6 µM), for the others: at the top dose activity change, negative = inhibition, most hits filed as inhibitors; 310,000 compounds, 5.4% hits; AID 2551; note: potency is the fitted concentration of half-maximal effect; % is set by controls: 0 for no effect and ±100 for the full control effect; nearly all actives have a fitted effect of over 60% in size
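Stably transfected Drosophila Schneider cells are the test system, with ROR gamma fused to Gal4 and luciferase under UAS control; luminescence is read after 20 hr of 700 uM copper sulfate induction at ambient temperature.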
TRPV1 PAM – potentiators of human vanilloid receptor 1 (TRPV1); potentiation, % at 8.33 µM; TRPV1-expressing cells, Fluo-8 calcium influx, capsaicin EC20 potentiation; 320,000 compounds, 0.02% hits; in the data active = potentiation above about 80%; inconclusive = between about 30% and that limit; note: 0% is about no effect
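TRPV1-expressing cells were cultured overnight at 35.5C and loaded with Fluo-8 calcium dye for 40 to 90 min at room temperature. After a 10 s baseline, compound was added and calcium influx was read kinetically for 3 min (ex 480/em 520 nm).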
uPA generation – inhibitors of cell surface uPA generation; Potency, µM (series often up to 38.3 µM), for the others: at the highest dose activity change, negative = inhibition, hits mostly inhibitors; AID 540303; 330,000 compounds, 0.31% hits; cell surface uPA generation assay, qHTS; active = well fitted inhibition curve with a large enough effect; inconclusive = small, poorly fitted or top-dose-only effect; inactive = no such curve, though single readings can be large or run the other way; tested in mouse RAW 264.7 cells; note: potency is the fitted concentration of half-maximal effect; % is set by controls: 0 for no effect and ±100 for the full control effect; nearly all actives have a fitted effect of over 55% in size
* = called active by the depositor; ? = inconclusive; . = not tested or not shown; [ ] = remark or other dose. Shown are actives, neighbours in structure and some others; about 5.8% of the full set was active somewhere. Unless noted, calls come from the whole dose curve; as a rule, active = well fitted curve in the direction sought with a large enough effect; inconclusive = small, poorly fitted or top-dose-only effect, or another doubt; inactive = no such curve, though single readings can be large; an effect the other way counts as inactive or inconclusive.

SMILES	Gal4-VP16 FLuc	TRPV1 agonist	RORg inh	TRPV1 PAM	uPA generation
N#Cc1c(N)[nH]c(=S)c(C#N)c1-c1ccccc1	?	0.7	10µM*	18.3	.
COc1cccc(NC(=S)NC(C)c2ccc(OC)c(OC)c2)c1 (stereo not drawn)	?	6.5	7.94µM*	1.9	-2.7%
C[C@@H]1[C@H](C)CC[C@@]2(C(=O)O[C@H]3O[C@@H](CO[C@H]4O[C@@H](CO)[C@@H](O[C@H]5O[C@@H](C)[C@@H](O)[C@@H](O)[C@@H]5O)[C@@H](O)[C@@H]4O)[C@@H](O)[C@@H](O)[C@@H]3O)CC[C@]3(C)C(=CC[C@H]4[C@@]5(C)C[C@@H](O)[C@@H](O)[C@](C)(CO)[C@@H]5CC[C@@]43C)[C@@H]12	4.4%[17 µM]	.	-16.3%[16.9 µM]	.	.
O=C(N/N=C\c1ccc(F)cc1)c1ccc(F)cc1	-6.5%	81.9*	-18.8%	-21.7	-5.0%
CCC(NC(=S)NCc1ccc(F)cc1)c1ccccc1 (stereo not drawn)	3.16µM*	?	3.55µM*	-8.4	48.6%
COc1cccc(/C=N/Nc2ncccc2[N+](=O)[O-])c1OC	4.47µM*	0.5	1.26µM*	3.0	-5.2%
CCN1C(=O)/C(=C\C=C2/C=CC=CN2CC)SC1=S	?	-0.2	8.91µM*	-11.2	-8.4%
Cc1cc(/C=C2\Sc3ccccc3N2C)cc(C)[n+]1CC1CCCO1 (stereo not drawn)	2µM*	4.4	2.82µM*	7.6	-17.0%
Oc1ccccc1-c1cc(-c2ccc(F)cc2)n[nH]1	-80.2%	-2.3	?	1.5	6.7%
CCOc1ccc(/C=C/C(=O)c2cccs2)cc1	-21.3%	.	22.4µM*	.	.
COC(=O)c1ccc(/C=C2\SC(=S)N(CCCC(=O)NCCCN3CCOCC3)C2=O)cc1	1.78µM*	0.9	2.24µM*	0.0	-10.5%
COC(=O)Cc1ccc(NC(=O)c2ccccc2Cl)cc1	-5.6%[10 µM]	-0.8	-18.3%	12.2	-4.7%
O=C(NCc1ccc2c(c1)OCO2)c1nc(S(=O)(=O)Cc2ccccc2)ncc1Cl	?	-2.7	?	6.1	-3.8%
COc1ccc(Cl)cc1N=Cc1c(O)cc(C)oc1=O	.	.	.	.	11.2%
O=C(O)C1Cc2ccccc2CN1C(=O)CSc1nnc2ccccn12 (stereo not drawn)	5.2%	0.9	7.2%	-36.0	0.7%
CN(C)c1nc(N)nc(CSc2ncc(Cl)cc2Cl)n1	-29.0%	-0.9	12.6µM*	10.2	.
COc1cc(C(=O)NC(=S)N(CCc2ccccc2)CCc2ccccc2)cc(OC)c1OC	0.794µM*	2.7	0.398µM*	9.5	-8.3%
C/C(=N/Nc1nc(C)cc(-c2ccccc2)n1)c1ccco1	17.8µM*	4.4	5.01µM*	-7.7	-4.9%
Cc1ccc(Cn2c(O)c(N=NC(=S)Nc3ccccc3F)c3cc(S(=O)(=O)N4CCOCC4)ccc32)cc1	?	0.5	2µM*	8.7	-22.0%
O=C1OC(/C(=C\Nc2ccc(F)cc2F)[N+](=O)[O-])c2ccccc21 (stereo not drawn)	?	1.7	14.1µM*	16.3	-14.7%
O=S(=O)(c1ccc(NCCCO)nc1)N1CCOCC1	.	1.8	.	0.1	3.7%
COc1ccc(CNC(=O)c2nc(S(=O)(=O)Cc3ccccc3)ncc2Cl)cc1	3.55µM*	1.8	5.62µM*	26.7	-14.3%
CCOc1ccc(-c2c(C(=O)N/N=C/C3CCCCC3)nnn2-c2nonc2N)cc1	-18.6%	9.0	-18.0%	-8.0	0.1%
COc1ccc(/C=N/Nc2ncnc3scc(-c4ccccc4)c23)cc1OC	0.891µM*	-6.3	3.55µM*	14.1	.
CC(C)ON(CC(=O)NO)S(=O)(=O)c1ccc(-c2ccccc2)cc1	1.5%	.	-1.4%	.	.
SMILES	Gal4-VP16 FLuc	TRPV1 agonist	RORg inh	TRPV1 PAM	uPA generation
S=c1[nH]nc(COc2ccccc2)n1/N=C/c1cccc(Br)c1	-20.6%	-1.7	-42.0%	14.9	0.4%
COc1cc2c(=O)n(CCC(=O)NCC3CCCO3)c(=O)n(CC(=O)c3ccc(Cl)cc3)c2cc1OC (stereo not drawn)	-13.4%	-2.9	39.5%	6.2	-5.9%
O=C(CCC(=O)N1CCN(c2ccc(O)cc2)CC1)c1cccs1	?	-4.5	16.3%	-13.8	3.98µM*
COc1ccc(-c2c(C)[nH]n3c(=O)c(Cc4ccccc4)c(C)nc23)cc1	3.16µM*	?	2.51µM*	-24.0	-8.0%
Nc1nc(SCc2ccc(Cl)cc2)ns1	7.08µM*	-3.3	-35.2%	25.8	5.7%
Cc1ccc(C2=NNC3(CCOC(C)(C)C3)S2)cc1 (stereo not drawn)	7.94µM*	-2.9	5.62µM*	6.3	-4.3%
CC(C(=O)Nc1ccc2c(c1)OCCO2)N1Cc2ccccc2C1=O (stereo not drawn)	3.9%	-2.0	10.9%	7.4	3.0%
CCCCCCCC/C=C\C/C=C\C=C\C(O)CCCC(=O)O (stereo not drawn)	0.4%	.	-5.5%	.	.
CC(C)COc1ccc(Cc2cnc(N)nc2N)cc1	-0.1%	2.4	-4.2%	3.6	-8.1%
COc1cc(OC)c(NC(=O)Nc2cc(C)on2)cc1Cl	-23.2%	.	-4.1%	.	.
CC(Cc1cccs1)NC(=O)Nc1cccc(Cl)c1 (stereo not drawn)	4.6%	-4.2	32.1%	14.3	-0.7%
Cc1ccccc1/C=C/C(=O)NCC(=O)N1CCC(N(C)C2CCCCC2C)CC1 (stereo not drawn)	0.0%	-2.8	-11.0%	16.6	-29.5%
O=C1NC(=S)N/C1=C/c1cccc([N+](=O)[O-])c1	9.2%	-2.3	-6.7%	1.0	-1.7%
O=C(O)c1ccc(N/N=C/c2c(F)cccc2Cl)cc1	0.708µM*	-1.5	2µM*	6.2	2.0%
CCOc1ccc(N(C)S(=O)(=O)c2ccc(C)c(C(=O)NCc3cccs3)c2)cc1	.	-1.8	.	6.2	-14.5%
COCCn1c(C)cc(C2=NNC(=Nc3ccccc3F)SC2)c1C	?	-3.0	0.794µM*	?	0.5%
C=CCn1c(N)c(C(=O)NCC2CCCO2)c2nc3ccccc3nc21 (stereo not drawn)	?	1.3	12.6µM*	-0.9	0.8%
COc1ccc2[nH]c(S(=O)Cc3ncc(C)c(OC)c3C)nc2n1 (stereo not drawn)	1.1%	.	3.5%	.	.
CC(=C\c1ccccc1)/C=C1/SC(=S)N(CCCC(=O)O)C1=O	0.631µM*	6.9	?	-11.4	1.6%
Cc1ccccc1CNC(=O)C1CCC(=O)N(C2CCCCCC2)C1 (stereo not drawn)	-4.6%	4.2	36.7%	-7.5	1.1%
N#Cc1ccc(CN2CCC3(CC2)CCN(C(=O)c2cccc(F)c2)CC3)cc1	-0.8%	.	-12.7%	.	.
O=[N+]([O-])c1cccc(/C=C/c2ccc3cccc(O)c3n2)c1	4.47µM*	2.8	3.16µM*	3.0	2.0%
O=C(NCCc1c[nH]c2ccccc12)[C@H]1C[C@@H]1[C@H](NP(=O)(c1ccccc1)c1ccccc1)c1ccccc1	-4.8%	.	?	.	.
Cc1ccc(NC(=S)N2CCCC(c3nc4ccccc4[nH]3)C2)cc1 (stereo not drawn)	-4.0%	-3.1	?	4.5	4.8%
O=C1CCN(S(=O)(=O)c2cccs2)c2ccc(C(F)(F)F)cc2N1	17.8%	-4.2	19.4%	-5.5	-2.8%
CC(/C=C1\SC(=O)N(CCCC(=O)O)C1=O)=C\c1ccccc1	0.316µM*	2.3	0.1µM*	8.5	-3.6%
COc1ccc(Cc2nnc(SCC(=O)Nc3ncc(C)s3)o2)cc1	?	0.3	-2.3%	15.9	2.5%
Cc1ccc(C(=O)NNC(=O)c2ccc(S(=O)(=O)N3CCCCC3)cc2)cc1	.	.	.	.	-6.8%
Cc1cccc(NC(=S)N(CCN(C)C)Cc2cccs2)c1	-1.0%[10 µM]	-1.4	11.2µM*	-9.7	3.9%
